Measurements published in PMC7862700, “An all-to-all approach to the identification of sequence-specific readers for epigenetic DNA modifications on cytosine”.

Key:
Experiment in all cases: DAPPL (digital affinity profiling via proximity ligation, sequencing); 10 mM Tris-HCl pH 7.5, 50 mM NaCl, 1 mM DTT, 4% glycerol, room temperature, 30 min; GST-TFs on glutathione beads, 16-mer random dsDNA library, 0.1% formaldehyde crosslink after washing; high values mean tight binding
FLI1 = target: T1, FLI1 (Homo sapiens, UniProt Q01543 1-452); settings: protein: recombinant; tags: N-terminal GST; dsDNA, one strand shown
T1 sequence: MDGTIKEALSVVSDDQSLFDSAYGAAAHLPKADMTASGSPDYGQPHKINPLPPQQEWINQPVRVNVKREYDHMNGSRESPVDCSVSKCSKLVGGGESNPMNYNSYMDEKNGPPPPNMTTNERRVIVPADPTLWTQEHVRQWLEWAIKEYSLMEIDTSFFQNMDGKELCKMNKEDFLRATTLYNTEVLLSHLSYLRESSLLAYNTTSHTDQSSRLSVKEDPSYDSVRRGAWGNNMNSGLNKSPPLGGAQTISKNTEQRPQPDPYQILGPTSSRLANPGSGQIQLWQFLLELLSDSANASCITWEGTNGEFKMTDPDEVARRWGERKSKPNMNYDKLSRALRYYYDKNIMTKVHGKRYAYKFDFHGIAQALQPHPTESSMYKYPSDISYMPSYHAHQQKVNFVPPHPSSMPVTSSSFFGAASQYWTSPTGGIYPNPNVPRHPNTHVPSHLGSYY
In short: (§1)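 A tag-only sample was pooled with DNA-barcoded human transcription factors that had been expressed in yeast as GST fusions and captured on glutathione beads. The pools were incubated for 30 min at room temperature with 200 nmole of a random double-stranded 16-mer DNA library in Tris/NaCl/DTT/glycerol buffer, then washed, crosslinked with 0.1% formaldehyde, proximity-ligated (BsaI/T4 ligase, 1 h, 37 °C), PCR-amplified and sequenced on an Illumina NextSeq500. Binding signal is each hexamer's read frequency for a factor divided by its frequency for the tag-only sample.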

ELK1 = target: T2, ELK1 (Homo sapiens, UniProt P19419 1-428); settings: protein: recombinant; tags: N-terminal GST; dsDNA, one strand shown
T2 sequence: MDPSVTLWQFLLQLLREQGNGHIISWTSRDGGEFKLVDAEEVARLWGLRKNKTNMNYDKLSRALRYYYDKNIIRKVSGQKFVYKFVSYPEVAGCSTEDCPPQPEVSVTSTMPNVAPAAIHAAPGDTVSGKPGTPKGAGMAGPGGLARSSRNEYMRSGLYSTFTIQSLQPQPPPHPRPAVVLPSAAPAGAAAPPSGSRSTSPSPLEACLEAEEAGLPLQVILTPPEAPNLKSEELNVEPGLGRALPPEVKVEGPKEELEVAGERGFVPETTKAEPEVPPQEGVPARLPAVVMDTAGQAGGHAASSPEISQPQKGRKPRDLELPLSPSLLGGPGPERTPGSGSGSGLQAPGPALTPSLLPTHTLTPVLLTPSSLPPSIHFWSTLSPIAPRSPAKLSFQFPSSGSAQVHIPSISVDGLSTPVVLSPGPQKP
In short: as §1

GABPA = target: T3, GABPA (Homo sapiens, UniProt Q06546 1-454); settings: protein: recombinant; tags: N-terminal GST; dsDNA, one strand shown
T3 sequence: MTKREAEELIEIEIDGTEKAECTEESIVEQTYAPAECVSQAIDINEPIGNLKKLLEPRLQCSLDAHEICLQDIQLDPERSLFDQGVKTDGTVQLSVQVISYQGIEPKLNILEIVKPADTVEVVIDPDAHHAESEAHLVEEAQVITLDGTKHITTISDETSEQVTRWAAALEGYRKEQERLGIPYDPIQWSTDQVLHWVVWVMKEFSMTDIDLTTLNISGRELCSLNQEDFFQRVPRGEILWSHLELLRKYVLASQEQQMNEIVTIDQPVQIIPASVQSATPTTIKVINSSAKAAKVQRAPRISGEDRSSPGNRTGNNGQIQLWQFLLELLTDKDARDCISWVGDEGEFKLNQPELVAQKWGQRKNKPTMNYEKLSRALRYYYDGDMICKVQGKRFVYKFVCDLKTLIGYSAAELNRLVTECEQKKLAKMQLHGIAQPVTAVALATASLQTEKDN
In short: as §1

ERG = target: T4, ERG (Homo sapiens, UniProt P11308 1-479); settings: protein: recombinant; tags: N-terminal GST; dsDNA, one strand shown
T4 sequence: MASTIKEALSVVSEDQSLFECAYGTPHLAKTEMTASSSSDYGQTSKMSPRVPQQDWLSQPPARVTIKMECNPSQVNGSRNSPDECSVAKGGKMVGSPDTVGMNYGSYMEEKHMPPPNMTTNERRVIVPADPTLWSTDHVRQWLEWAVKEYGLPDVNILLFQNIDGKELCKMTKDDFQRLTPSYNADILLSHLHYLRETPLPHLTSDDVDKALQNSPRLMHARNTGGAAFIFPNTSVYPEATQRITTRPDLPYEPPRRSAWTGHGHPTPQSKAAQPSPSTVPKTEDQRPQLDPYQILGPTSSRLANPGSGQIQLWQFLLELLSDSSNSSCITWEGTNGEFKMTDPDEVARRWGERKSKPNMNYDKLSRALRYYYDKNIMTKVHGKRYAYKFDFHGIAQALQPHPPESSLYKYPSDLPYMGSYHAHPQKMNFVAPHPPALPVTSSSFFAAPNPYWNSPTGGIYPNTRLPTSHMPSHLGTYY
In short: as §1

ELF1 = ELF1 (Homo sapiens, UniProt P32519 1-619); settings: protein: recombinant; tags: N-terminal GST; dsDNA, one strand shown
In short: as §1

EHF = target: T5, EHF (Homo sapiens, UniProt Q9NZC4 1-300); settings: protein: recombinant; tags: N-terminal GST; dsDNA, one strand shown
T5 sequence: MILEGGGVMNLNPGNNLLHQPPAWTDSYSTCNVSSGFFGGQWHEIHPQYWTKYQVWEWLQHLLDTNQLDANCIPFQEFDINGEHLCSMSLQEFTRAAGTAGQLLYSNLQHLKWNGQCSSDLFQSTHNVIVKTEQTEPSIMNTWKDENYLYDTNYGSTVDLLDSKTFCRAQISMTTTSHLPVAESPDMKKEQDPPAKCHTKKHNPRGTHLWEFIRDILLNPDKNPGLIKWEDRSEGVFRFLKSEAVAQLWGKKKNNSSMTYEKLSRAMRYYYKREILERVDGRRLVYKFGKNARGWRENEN
In short: as §1

SPI1 = SPI1 (Homo sapiens, UniProt P17947 1-270); settings: protein: recombinant; tags: N-terminal GST; dsDNA, one strand shown
In short: as §1

SPIB = SPIB (Homo sapiens, UniProt Q01892 1-262); settings: protein: recombinant; tags: N-terminal GST; dsDNA, one strand shown
In short: as §1

ELK3 = target: T6, ELK3 (Homo sapiens, UniProt P41970 1-407); settings: protein: recombinant; tags: N-terminal GST; dsDNA, one strand shown
T6 sequence: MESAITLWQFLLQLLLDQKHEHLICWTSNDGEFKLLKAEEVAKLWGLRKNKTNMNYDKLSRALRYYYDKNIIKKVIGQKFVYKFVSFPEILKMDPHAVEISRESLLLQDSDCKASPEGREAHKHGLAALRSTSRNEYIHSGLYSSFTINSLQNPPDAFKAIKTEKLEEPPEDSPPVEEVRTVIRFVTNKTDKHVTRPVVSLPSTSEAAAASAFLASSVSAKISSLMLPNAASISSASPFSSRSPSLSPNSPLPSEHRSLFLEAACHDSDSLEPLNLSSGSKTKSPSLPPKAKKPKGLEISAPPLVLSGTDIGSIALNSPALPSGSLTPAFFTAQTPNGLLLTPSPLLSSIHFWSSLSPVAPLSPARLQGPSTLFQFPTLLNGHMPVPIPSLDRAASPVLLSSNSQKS
In short: as §1

FEV = target: T7, FEV (Homo sapiens, UniProt Q99581 1-238); settings: protein: recombinant; tags: N-terminal GST; dsDNA, one strand shown
T7 sequence: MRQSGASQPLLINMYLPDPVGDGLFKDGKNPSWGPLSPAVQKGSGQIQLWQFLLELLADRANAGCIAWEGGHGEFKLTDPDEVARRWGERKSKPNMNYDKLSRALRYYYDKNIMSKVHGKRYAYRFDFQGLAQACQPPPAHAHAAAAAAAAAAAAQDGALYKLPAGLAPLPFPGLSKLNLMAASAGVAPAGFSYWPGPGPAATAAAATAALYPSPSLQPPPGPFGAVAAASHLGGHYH
In short: as §1

ETV5 = ETV5 (Homo sapiens, UniProt P41161 1-510); settings: protein: recombinant; tags: N-terminal GST; dsDNA, one strand shown
In short: as §1

HSF1 = HSF1 (Homo sapiens, UniProt Q00613 1-529); settings: protein: recombinant; tags: N-terminal GST; chain copies: 3; dsDNA, one strand shown
In short: as §1

SPIC = target: T8, SPIC (Homo sapiens, UniProt Q8N5J4 1-248); settings: protein: recombinant; tags: N-terminal GST; dsDNA, one strand shown
T8 sequence: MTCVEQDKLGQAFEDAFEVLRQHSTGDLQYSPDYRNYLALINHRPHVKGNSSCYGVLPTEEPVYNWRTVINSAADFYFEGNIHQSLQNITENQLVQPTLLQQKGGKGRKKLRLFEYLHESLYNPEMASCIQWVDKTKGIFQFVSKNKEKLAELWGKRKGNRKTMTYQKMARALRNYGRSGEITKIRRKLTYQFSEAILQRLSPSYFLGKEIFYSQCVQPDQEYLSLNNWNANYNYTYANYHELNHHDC
In short: as §1

ELF4 = ELF4 (Homo sapiens, UniProt Q99607 1-663); settings: protein: recombinant; tags: N-terminal GST; dsDNA, one strand shown
In short: as §1

ELK4 = target: T9, ELK4 (Homo sapiens, UniProt P28324-2 1-405); settings: protein: recombinant; tags: N-terminal GST; dsDNA, one strand shown
T9 sequence: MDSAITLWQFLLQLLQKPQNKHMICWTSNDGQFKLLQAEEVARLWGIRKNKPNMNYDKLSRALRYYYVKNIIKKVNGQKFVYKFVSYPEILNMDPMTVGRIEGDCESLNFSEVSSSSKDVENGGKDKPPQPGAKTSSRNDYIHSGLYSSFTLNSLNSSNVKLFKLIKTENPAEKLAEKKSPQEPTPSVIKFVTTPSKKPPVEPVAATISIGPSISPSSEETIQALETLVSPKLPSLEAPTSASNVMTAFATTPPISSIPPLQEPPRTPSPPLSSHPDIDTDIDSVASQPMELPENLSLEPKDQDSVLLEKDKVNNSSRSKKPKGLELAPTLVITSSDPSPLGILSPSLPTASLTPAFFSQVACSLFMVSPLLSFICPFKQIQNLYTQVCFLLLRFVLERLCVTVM
In short: as §1

ETV2 = target: T10, ETV2 (Homo sapiens, UniProt O00321 1-342); settings: protein: recombinant; tags: N-terminal GST; dsDNA, one strand shown
T10 sequence: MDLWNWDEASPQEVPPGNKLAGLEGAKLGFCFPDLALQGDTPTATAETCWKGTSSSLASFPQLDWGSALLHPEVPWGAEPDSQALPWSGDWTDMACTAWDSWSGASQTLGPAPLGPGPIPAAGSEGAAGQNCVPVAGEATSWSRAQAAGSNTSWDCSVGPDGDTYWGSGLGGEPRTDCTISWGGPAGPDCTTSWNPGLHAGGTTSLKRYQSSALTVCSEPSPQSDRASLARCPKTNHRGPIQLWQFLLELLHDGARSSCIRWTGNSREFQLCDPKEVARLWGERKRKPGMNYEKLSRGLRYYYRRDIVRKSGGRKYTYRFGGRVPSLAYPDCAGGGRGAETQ
In short: as §1

ELF3 = target: T11, ELF3 (Homo sapiens, UniProt P78545 1-371); settings: protein: recombinant; tags: N-terminal GST; dsDNA, one strand shown
T11 sequence: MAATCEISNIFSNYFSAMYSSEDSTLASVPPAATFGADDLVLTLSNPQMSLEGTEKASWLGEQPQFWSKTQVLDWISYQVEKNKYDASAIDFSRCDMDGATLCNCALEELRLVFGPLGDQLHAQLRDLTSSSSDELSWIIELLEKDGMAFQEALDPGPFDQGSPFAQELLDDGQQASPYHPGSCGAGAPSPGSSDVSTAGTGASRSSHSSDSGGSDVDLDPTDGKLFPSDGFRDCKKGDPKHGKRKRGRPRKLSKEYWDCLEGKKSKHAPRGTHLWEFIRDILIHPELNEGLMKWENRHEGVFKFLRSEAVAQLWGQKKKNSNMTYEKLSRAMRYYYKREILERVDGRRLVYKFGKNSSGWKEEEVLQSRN
In short: as §1

ETV1 = ETV1 (Homo sapiens, UniProt P50549 1-477); settings: protein: recombinant; tags: N-terminal GST; dsDNA, one strand shown
In short: as §1

ETV5, sequence (P41161 whole entry): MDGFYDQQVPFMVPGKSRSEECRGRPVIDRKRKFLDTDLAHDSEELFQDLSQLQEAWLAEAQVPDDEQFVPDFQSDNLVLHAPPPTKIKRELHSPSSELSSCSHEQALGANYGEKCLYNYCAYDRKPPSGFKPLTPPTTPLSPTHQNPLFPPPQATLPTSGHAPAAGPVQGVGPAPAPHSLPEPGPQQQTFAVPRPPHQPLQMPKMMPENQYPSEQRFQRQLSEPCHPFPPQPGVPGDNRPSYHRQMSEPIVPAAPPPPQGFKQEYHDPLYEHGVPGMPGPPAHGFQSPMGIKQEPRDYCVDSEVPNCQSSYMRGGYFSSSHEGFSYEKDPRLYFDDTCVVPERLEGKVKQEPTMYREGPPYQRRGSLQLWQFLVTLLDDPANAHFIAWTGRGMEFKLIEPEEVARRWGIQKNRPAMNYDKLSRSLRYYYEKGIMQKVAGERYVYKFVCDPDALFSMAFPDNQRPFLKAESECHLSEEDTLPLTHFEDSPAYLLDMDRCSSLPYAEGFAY
ELF1, sequence (P32519 whole entry): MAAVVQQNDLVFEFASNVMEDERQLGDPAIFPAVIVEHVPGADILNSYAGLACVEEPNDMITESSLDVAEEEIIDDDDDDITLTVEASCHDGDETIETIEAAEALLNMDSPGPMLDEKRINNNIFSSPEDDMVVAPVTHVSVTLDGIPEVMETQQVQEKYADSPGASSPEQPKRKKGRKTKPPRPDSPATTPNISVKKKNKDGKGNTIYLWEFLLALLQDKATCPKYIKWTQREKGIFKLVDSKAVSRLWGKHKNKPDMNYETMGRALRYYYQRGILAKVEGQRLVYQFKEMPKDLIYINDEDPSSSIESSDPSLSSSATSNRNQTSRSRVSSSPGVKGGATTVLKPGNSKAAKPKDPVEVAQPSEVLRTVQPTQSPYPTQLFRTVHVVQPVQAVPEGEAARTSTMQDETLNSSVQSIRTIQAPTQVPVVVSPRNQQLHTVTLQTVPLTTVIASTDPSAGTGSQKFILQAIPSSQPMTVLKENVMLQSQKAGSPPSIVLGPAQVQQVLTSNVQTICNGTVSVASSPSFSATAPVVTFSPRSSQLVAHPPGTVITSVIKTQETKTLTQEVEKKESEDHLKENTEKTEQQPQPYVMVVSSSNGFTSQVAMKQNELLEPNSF
HSF1, sequence (Q00613 whole entry): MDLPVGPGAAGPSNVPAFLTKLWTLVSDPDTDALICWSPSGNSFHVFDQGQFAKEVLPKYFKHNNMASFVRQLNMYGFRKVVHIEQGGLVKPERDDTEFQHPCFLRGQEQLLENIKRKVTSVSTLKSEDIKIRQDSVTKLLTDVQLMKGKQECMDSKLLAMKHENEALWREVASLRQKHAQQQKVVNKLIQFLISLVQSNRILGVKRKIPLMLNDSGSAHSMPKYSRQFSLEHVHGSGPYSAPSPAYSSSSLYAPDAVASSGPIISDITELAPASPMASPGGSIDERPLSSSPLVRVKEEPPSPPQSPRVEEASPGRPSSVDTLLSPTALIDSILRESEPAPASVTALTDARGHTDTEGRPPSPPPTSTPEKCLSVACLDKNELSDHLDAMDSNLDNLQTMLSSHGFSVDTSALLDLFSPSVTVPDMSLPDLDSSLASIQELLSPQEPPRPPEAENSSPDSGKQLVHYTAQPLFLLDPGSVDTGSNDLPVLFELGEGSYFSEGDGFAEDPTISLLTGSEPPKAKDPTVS
SPIB, sequence (Q01892 whole entry): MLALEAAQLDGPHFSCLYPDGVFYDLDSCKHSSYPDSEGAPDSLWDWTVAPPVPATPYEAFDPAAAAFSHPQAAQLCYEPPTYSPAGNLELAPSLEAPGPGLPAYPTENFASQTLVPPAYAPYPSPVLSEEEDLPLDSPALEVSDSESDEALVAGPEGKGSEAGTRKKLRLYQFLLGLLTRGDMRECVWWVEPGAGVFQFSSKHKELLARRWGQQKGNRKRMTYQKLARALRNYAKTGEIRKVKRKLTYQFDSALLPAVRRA
ETV1, sequence (P50549 whole entry): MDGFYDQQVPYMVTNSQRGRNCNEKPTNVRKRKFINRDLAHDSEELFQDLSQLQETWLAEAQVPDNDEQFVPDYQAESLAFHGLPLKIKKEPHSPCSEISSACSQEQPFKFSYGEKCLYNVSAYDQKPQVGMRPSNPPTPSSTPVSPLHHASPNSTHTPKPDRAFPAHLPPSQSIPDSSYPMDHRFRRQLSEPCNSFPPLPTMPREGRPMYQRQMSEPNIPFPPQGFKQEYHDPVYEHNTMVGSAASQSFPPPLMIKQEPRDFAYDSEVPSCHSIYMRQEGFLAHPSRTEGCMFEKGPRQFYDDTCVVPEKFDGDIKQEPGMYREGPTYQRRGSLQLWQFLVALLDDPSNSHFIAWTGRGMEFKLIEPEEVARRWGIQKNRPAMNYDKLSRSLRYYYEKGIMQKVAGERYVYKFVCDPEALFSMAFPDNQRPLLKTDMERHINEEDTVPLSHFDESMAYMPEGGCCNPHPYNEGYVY
ELF4, sequence (Q99607 whole entry): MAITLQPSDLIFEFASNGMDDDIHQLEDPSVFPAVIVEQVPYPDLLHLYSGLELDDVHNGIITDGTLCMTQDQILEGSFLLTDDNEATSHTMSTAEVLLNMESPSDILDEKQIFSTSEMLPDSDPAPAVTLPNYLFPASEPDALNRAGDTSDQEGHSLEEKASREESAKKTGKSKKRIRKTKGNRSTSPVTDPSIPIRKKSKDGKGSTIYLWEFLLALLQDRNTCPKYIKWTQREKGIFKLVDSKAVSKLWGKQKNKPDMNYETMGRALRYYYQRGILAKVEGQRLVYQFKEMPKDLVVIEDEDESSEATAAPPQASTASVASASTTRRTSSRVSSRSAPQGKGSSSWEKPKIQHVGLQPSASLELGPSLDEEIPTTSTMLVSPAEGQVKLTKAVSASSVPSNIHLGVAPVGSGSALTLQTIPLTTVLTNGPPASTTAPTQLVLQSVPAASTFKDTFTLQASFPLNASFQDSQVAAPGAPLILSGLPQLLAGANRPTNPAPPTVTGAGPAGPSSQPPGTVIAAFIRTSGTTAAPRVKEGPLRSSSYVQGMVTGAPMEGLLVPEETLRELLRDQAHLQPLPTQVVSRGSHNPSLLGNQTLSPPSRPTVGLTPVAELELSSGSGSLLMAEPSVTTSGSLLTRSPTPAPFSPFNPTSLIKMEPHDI

ACGGAA
binding signal (FLI1): 1.66 fold enrichment (6-mer frequency, TF over GST control) | binding signal (ELK1): 1.69 fold enrichment (6-mer frequency, TF over GST control) | binding signal (GABPA): 1.58 fold enrichment (6-mer frequency, TF over GST control) | binding signal (ERG): 1.93 fold enrichment (6-mer frequency, TF over GST control) | binding signal (ELF1): 1.62 fold enrichment (6-mer frequency, TF over GST control) | binding signal (EHF): 2 fold enrichment (6-mer frequency, TF over GST control) | binding signal (SPI1): 2.02 fold enrichment (6-mer frequency, TF over GST control) | binding signal (SPIB): 1.93 fold enrichment (6-mer frequency, TF over GST control) | binding signal (ELK3): 1.94 fold enrichment (6-mer frequency, TF over GST control) | binding signal (FEV): 1.83 fold enrichment (6-mer frequency, TF over GST control) | binding signal (ETV5): 1.94 fold enrichment (6-mer frequency, TF over GST control) | binding signal (HSF1): 1.01 fold enrichment (6-mer frequency, TF over GST control) | binding signal (SPIC): 1.69 fold enrichment (6-mer frequency, TF over GST control) | binding signal (ELF4): 1.61 fold enrichment (6-mer frequency, TF over GST control) | binding signal (ELK4): 1.5 fold enrichment (6-mer frequency, TF over GST control) | binding signal (ETV2): 1.75 fold enrichment (6-mer frequency, TF over GST control) | binding signal (ELF3): 1.89 fold enrichment (6-mer frequency, TF over GST control) | binding signal (ETV1): 1.85 fold enrichment (6-mer frequency, TF over GST control)
